# The antibiotic and cytotoxicity screens of Wong et al. (2023)
# About 3,300 (8.5%) of roughly 39,000 compounds were called active. The sample holds actives, similar compounds and a random draw of the others, so the mix is not that of the screen.
# System: HepG2
# Experiment: cytotoxicity call (relative viability < 0.9)
# Settings: 10 µM
row,Compound,cytotoxicity call
1,C[C@@H]1CCCCO[C@H](CN(C)C(=O)Cc2ccccc2)[C@H](C)CN([C@H](C)CO)C(=O)c2cc(NC(=O)CCC(F)(F)F)ccc2O1,inactive
2,C[C@@H]1CN([C@@H](C)CO)C(=O)c2cccc(NC(=O)C3CCCCC3)c2O[C@@H]1CN(C)Cc1ccc(C(F)(F)F)cc1,inactive
3,CO[C@H]1O[C@H](COC(=O)NCCCCCC(=O)NO)[C@H](OC(=O)Nc2ccccc2)[C@H](OC(=O)Nc2ccccc2)[C@H]1OC(=O)Nc1ccccc1,inactive
4,C[C@@H]1CN([C@@H](C)CO)S(=O)(=O)c2ccc(-c3ccncc3)cc2O[C@@H]1CN(C)S(=O)(=O)c1ccccc1F,inactive
5,Cc1ccc(S(=O)(=O)Nc2ccc3c(c2)CC(=O)N([C@H](C)CO)C[C@@H](C)[C@H](CN(C)S(=O)(=O)c2cn(C)cn2)O3)cc1,inactive
6,COc1cc2c(cc1OC)Cc1cc(OC)c(OC)cc1Cc1cc(OC)c(OC)cc1C2,inactive
7,CCCCC1C(=O)N(c2ccccc2)N(c2ccc(O)cc2)C1=O (configuration not stated),active
8,C[C@H](CO)N1C[C@H](C)[C@H](CN(C)Cc2ccccc2)OCCCC[C@H](C)Oc2ccc(NS(=O)(=O)c3ccc(F)cc3)cc2C1=O,inactive
9,Cc1noc(C)c1NC(=O)Nc1ccc2c(c1)C(=O)N([C@H](C)CO)C[C@@H](C)[C@@H](CN(C)C(=O)Nc1ccc(C(F)(F)F)cc1)O2,inactive
10,C[C@@H]1CN([C@@H](C)CO)C(=O)c2cc(NS(=O)(=O)c3ccccc3)ccc2O[C@@H](C)CCCCO[C@H]1CN(C)Cc1ccccc1,inactive
11,C[C@@H]1CN([C@@H](C)CO)C(=O)c2cc(NC(=O)Cn3cnnn3)ccc2O[C@H]1CN(C)S(=O)(=O)c1ccc(Cl)cc1,inactive
12,CC(C)NC(=O)Nc1ccc2c(c1)C(=O)N([C@H](C)CO)C[C@H](C)[C@@H](CN(C)S(=O)(=O)c1cn(C)cn1)OCCCC[C@H](C)O2,inactive
13,O=C(O)c1cn2cccc(O)c2n1,inactive
14,C[C@H](CO)N1C[C@H](C)[C@@H](CN(C)C(=O)Nc2ccccc2C(F)(F)F)OCc2ccccc2-c2c(n(C)c3ccccc23)C1=O,active
15,CCCNC(=O)Cn1c(=O)n(C)c2ccccc21,inactive
16,COc1ccc(S(=O)(=O)Nc2ccc3c(c2)C(=O)N([C@@H](C)CO)C[C@@H](C)[C@@H](CN(C)S(=O)(=O)c2ccc(Cl)cc2)OCCCC[C@@H](C)O3)cc1,inactive
17,Cc1noc(C)c1S(=O)(=O)Nc1ccc2c(c1)C(=O)N([C@H](C)CO)C[C@H](C)[C@@H](CN(C)Cc1ccc3c(c1)OCO3)O2,inactive
18,C[C@@H]1CCCCO[C@H](CN(C)CC2CCCCC2)[C@@H](C)CN([C@H](C)CO)C(=O)c2cc(NS(=O)(=O)c3ccc(Cl)cc3)ccc2O1,inactive
19,C[C@@H]1CN([C@@H](C)CO)C(=O)c2cc(NC(=O)Nc3cccc4ccccc34)ccc2O[C@H]1CN(C)Cc1ccc(-c2ccccc2)cc1,inactive
20,C[C@@H]1CCCCO[C@@H](CN(C)C(=O)C2CCCCC2)[C@@H](C)CN([C@@H](C)CO)C(=O)c2cc(NS(=O)(=O)c3ccc(F)cc3)ccc2O1,inactive
21,Cc1ccc(S(=O)(=O)N(C)C[C@@H]2OCCCC[C@H](C)Oc3ccc(NC(=O)Nc4ccccc4)cc3C(=O)N([C@H](C)CO)C[C@H]2C)cc1,inactive

row,Compound,cytotoxicity call
1,Cc1ccc(S(=O)(=O)N(C)C[C@H]2Oc3ccc(NS(C)(=O)=O)cc3C(=O)N([C@@H](C)CO)C[C@H]2C)cc1,inactive
2,O=C(NO)c1ccc(C(=O)N/N=C/c2ccc(B(O)O)cc2)cc1,inactive
3,Nc1nnc(-c2ccc([N+](=O)[O-])o2)o1,inactive
4,CO[C@H]1O[C@H](CO)[C@@H](OC(=O)Nc2cccc(F)c2)[C@@H]2OC(=O)[C@H](Cc3cccc(Br)c3)C/C=C/C[C@@H](Cc3cccc(Br)c3)C(=O)O[C@@H]12,inactive
5,C[C@H]1CN([C@@H](C)CO)C(=O)c2cc(NC(=O)CCCCCC(=O)Nc3ccccc3N)ccc2O[C@@H]1CN(C)C(=O)Nc1cccc2ccccc12,inactive
6,COc1ccc(NC(=O)Nc2ccc3c(c2)CC(=O)N([C@H](C)CO)C[C@H](C)[C@H](CN(C)Cc2ccc(Cl)c(Cl)c2)O3)cc1,active
7,C[C@@H]1CN([C@@H](C)CO)C(=O)c2cc(C#CCN(C)C)cnc2O[C@H]1CN(C)S(=O)(=O)c1cn(C)cn1,inactive
8,Cc1ccc(S(=O)(=O)Nc2ccc3c(c2)CC(=O)N([C@@H](C)CO)C[C@H](C)[C@@H](CN(C)Cc2ccncc2)O3)cc1,inactive
9,CC(C)(C)[S@](=O)N1Cc2cc(C(=O)N3CCc4ccccc4C3)nc(-c3cccc(-c4cncnc4)c3)c2[C@@H]1CCO,inactive
10,CCOC(=O)CCCCCC(=O)Nc1ccc2c(c1)C(=O)N([C@@H](C)CO)C[C@@H](C)[C@H](CN(C)S(=O)(=O)c1cccs1)OCCCC[C@H](C)O2,inactive
11,CO[C@@]12[C@@H]3N[C@@H]3CN1C1=C(C(=O)C(N)=C(C)C1=O)[C@@H]2COC(N)=O,active
12,C[N+](C)(C)CCCCNC(=O)[C@H]1C[C@H]2C(=O)N3CCC[C@H]3C(=O)N2[C@H]1c1cccc(OCCO)c1,active
13,O=C(C[C@@H]1CC=CCC[C@H](Cc2ccc(F)cc2)C(=O)OC[C@H](Cc2c[nH]c3ccccc23)NC1=O)N[C@@H](CO)Cc1ccccc1,inactive
14,C[C@@H]1CCCCO[C@H](CN(C)C(=O)Nc2cccc3ccccc23)[C@@H](C)CN([C@@H](C)CO)C(=O)c2cc(NC(=O)c3ccncc3)ccc2O1,active
15,COCC(=O)N1C[C@@H](C)[C@H](OC)CN(C)C(=O)c2cc(NC(=O)c3ccc(F)cc3)ccc2OC[C@H]1C,inactive
16,C[C@@H]1CN([C@@H](C)CO)C(=O)Cc2cc(NC(=O)NC3CCCCC3)ccc2O[C@@H]1CN(C)Cc1ccc(-c2ccccc2)cc1,inactive
17,C[C@@H]1CN([C@@H](C)CO)C(=O)c2cc(NC(=O)NC3CCCCC3)ccc2O[C@@H](C)CCCCO[C@H]1CN(C)C(=O)Nc1ccc2c(c1)OCO2,active
18,CC(=O)N1CCN(CC(=O)NS(=O)(=O)c2ccccc2)CC1,inactive
19,C[C@@H]1CN([C@H](C)CO)C(=O)Cc2cc(NC(=O)Nc3ccc4c(c3)OCO4)ccc2O[C@@H]1CN(C)C(=O)Nc1ccc(C(F)(F)F)cc1,active
20,Cc1ccc(S[C@]2(C(=O)NC(C)C)CC(=O)N(Cc3ccccc3C(F)(F)F)[C@@H]2c2ccc(CO)cc2I)cc1,inactive
21,COc1ccc(CNC(=O)N(C)C[C@@H]2OCc3ccccc3-c3c(n(C)c4ccccc34)C(=O)N([C@@H](C)CO)C[C@H]2C)cc1,inactive

row,Compound,cytotoxicity call
1,Cc1cccc(Oc2ccc(NC(=O)C3CCC(C)CC3)cc2)c1 (configuration not stated),inactive
2,C[C@@H]1CCCCO[C@H](CN(C)S(=O)(=O)c2ccc(F)cc2)[C@H](C)CN([C@@H](C)CO)C(=O)c2cc(NC(=O)NC3CCCCC3)ccc2O1,inactive
3,C[C@@H]1CN([C@@H](C)CO)C(=O)c2cc(NC(=O)CCN3CCOCC3)ccc2O[C@@H]1CN(C)Cc1ccc2c(c1)OCO2,inactive
4,CCN(CC)CCCC(C)Nc1ccnc2cc(Cl)ccc12.O=P(O)(O)O.O=P(O)(O)O (configuration not stated),active
5,C[C@@H]1CN([C@@H](C)CO)C(=O)Cc2cc(NC(=O)Nc3ccc4c(c3)OCO4)ccc2O[C@@H]1CN(C)Cc1ccc(C(=O)Nc2ccccc2N)cc1,active
6,C[C@@H]1CN([C@@H](C)CO)C(=O)c2cc(NC(=O)Cc3cn(C)c4ccccc34)ccc2O[C@@H]1CN(C)Cc1ccc(Oc2ccccc2)cc1,inactive
7,COc1ccc(S(=O)(=O)Nc2ccc3c(c2)C(=O)N([C@H](C)CO)C[C@@H](C)[C@H](CN(C)C(=O)Nc2ccc(C(F)(F)F)cc2)OCCCC[C@@H](C)O3)cc1,inactive
8,COc1ccc(CN(C)C[C@H]2Oc3c(NC(=O)c4ccc(-c5nccs5)cc4)cccc3C(=O)N([C@@H](C)CO)C[C@@H]2C)cc1,inactive
9,Nc1ncnc2c1ncn2[C@H]1O[C@@H](CO)[C@H](O)[C@@H]1O,inactive
10,CC1CCC2(C)C(C=O)=CCCC2C1(C)CC1OC(O)C(=O)C12CO2 (configuration not stated),active
11,C[C@@H]1CN([C@H](C)CO)C(=O)Cc2cc(NS(=O)(=O)c3ccc(Cl)cc3)ccc2O[C@H]1CN(C)Cc1ccc(Cl)c(Cl)c1,inactive
12,CC(C)(C)[S@@](=O)N1Cc2cc(C(=O)NCC(F)(F)F)nc(-c3cccc(-c4cccc(F)c4)c3)c2[C@H]1CCO,inactive
13,Cc1cccc(S(=O)(=O)N2C[C@H](O)COC[C@H]3O[C@H](CC(=O)NCCCN4CCOCC4)CC[C@@H]32)c1,inactive
14,COc1cc(CO)cc(I)c1O[C@H]1C=C(C(=O)NCCO)C[C@@H](NCc2ccc(F)cc2)[C@@H]1O,inactive
15,C[C@H]1CN([C@@H](C)CO)C(=O)Cc2cc(NC(=O)Nc3ccccc3)ccc2O[C@@H]1CN(C)Cc1ccc(Cl)c(Cl)c1,active
16,COc1cccc(S(=O)(=O)N[C@@H]2CC[C@H](CCn3cc(-c4ccccc4OC)nn3)O[C@@H]2CO)c1,inactive
17,Cc1cccc2ccccc12,inactive
18,C[C@@H]1CCCCO[C@@H](CN(C)S(=O)(=O)c2cccs2)[C@H](C)CN([C@@H](C)CO)C(=O)c2cc(NS(=O)(=O)c3ccc(Cl)cc3)ccc2O1,inactive
19,C[C@H]1CCCCO[C@@H](CN(C)C)[C@@H](C)CN([C@@H](C)CO)C(=O)c2cc(NC(=O)CCCN(C)C)ccc2O1,inactive
20,CN(C)CC(=O)N[C@@H]1CC[C@@H](CC(=O)O)O[C@H]1CO,inactive
21,COc1ccc(NC(=O)Nc2ccc3c(c2)C(=O)N([C@@H](C)CO)C[C@@H](C)[C@H](CN(C)C(=O)Nc2ccccc2)OCCCC[C@H](C)O3)cc1,inactive
